Assay outcomes deposited in PubChem BioAssay by ICCB-Longwood Screening Facility, Harvard Medical School.
This excerpt belongs to a sample that is enriched for hits.
HCMV NEC inh = cytomegalovirus nuclear egress complex inhibition | 190,000 tested, 0.15% active | AID 1918969 | HTRF UL50-UL53 interaction, normalized percent inhibition | inhibition, % (no concentration beside the values); in the data active = inhibition above about 27%, passing the limit was not always enough
Sa growth inh = blocks Staphylococcus aureus growth | S. aureus RN4220 growth, OD600, 20 h, 42 °C; hits give low values | relative growth, % (concentration not given with the values) | 170,000 tested, 0.53% active;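 active = relative growth at most 50% at the other temperature and 20+ points below 30 °C, or under 10% at both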
S aureus helic = S. aureus DNA helicase inhibition; purified S. aureus helicase, fluorescence unwinding assay; inhibition, % (no concentration beside the values); 120,000 tested, 0.05% active; AID 485395; in the data active = inhibition above about 25%, passing the limit was not always enough;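 note: 0% = mean of negative control wells and 100% = mean of positive control wells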
* = called active by the depositor; . = no result given; ! = not confirmed by another sample.

SMILES	HCMV NEC inh	Sa growth inh	S aureus helic
Nc1nc2c(s1)CCc1c-2cnn1-c1ccccc1	63*	110	16
O=C(Nc1ccccc1-c1nc2ccccc2[nH]1)C1CC1	-7	.	9
COC1(NS(=O)(=O)c2ccc(C)cc2)C(C)=CC(=O)C=C1C	0	1.7*	23
NC[C@H]1O[C@H](O[C@H]2[C@H](O)[C@@H](O[C@H]3O[C@H](CO)[C@@H](O)[C@H](N)[C@H]3O)[C@H](N)C[C@@H]2N)[C@H](N)C[C@@H]1O	-30	-0.6*!	.
CCN(Cc1ccccc1)C(=O)Cc1ccccc1	-8	103	.
CC(=O)OCC1=C(C(=O)O)N2C(=O)[C@@H](NC(=O)Cc3cccs3)[C@H]2SC1	-18	-0.7*	.
O=C(NCCN1CCOCC1)c1ccc2c(Cl)c3c(nc2c1)CCC3	2	101	20
Cc1cccc(C(=O)Sc2cccccc2=O)c1	.	-1.0*	0
O=S(=O)(c1cc(O)cc(S(=O)(=O)C(F)(F)F)c1)C(F)(F)F	-13	-0.3*	8
Cn1nccc1NC(=O)CCC(=O)O	-21	96	.
CC1(C)CC(=O)c2cc3c(N)c(C(N)=O)sc3nc2C1	-38	.	10
N#C/C(=N/Nc1ccc2c(c1)OCO2)C(=O)N1CCCC1	-51	95	-31
Cc1ccc2cccc(OC(=O)c3ccccc3F)c2n1	-11	.	19
Cc1ccc(Cn2cnc3oc(C)c(C)c3c2=O)cc1	-6	.	.
CC(Sc1cccc[n+]1[O-])C(=O)NCC1CCCCC1 (stereo unspecified)	-5	99	-9
Cc1ccc(C(=O)CCC(=O)N2CCCCCC2)cc1	-15	123	6
Cc1ccc(C)c(N2CCN(CCCNC(=O)c3cn4c5c(ccc(Cl)c5c3=O)OC(C)C4)CC2)c1 (stereo unspecified)	30	97	7
C=CCn1c(NCc2cccc(Br)c2)nc2ccccc21	-1	.	.
O=C(c1cc(-c2ccc(Cl)cc2)n[nH]1)N1CCCC1	6	87	-33
COc1cc(C)c(S(=O)(=O)n2ccnc2)cc1C(C)C	-7	2.4*	-6
COc1ccc(-n2cc(-c3ccccc3)c3c(SC)ncnc32)cc1	9	.	4
CCCCc1nc2c3c(C)c(C)n(-c4ccc(C)cc4)c3ncn2n1	-28	.	.
COc1ccc(-c2nc(N)sc2-c2ccccc2)cc1	-19	.	16
Cc1cc(C)n(-c2ncc(C#N)cn2)n1	-13	.	.
COc1ccc(N2C(=O)/C(=C/c3cc(OC)c(OC)cc3Cl)NC2=S)cc1	-17	.	.
SMILES	HCMV NEC inh	Sa growth inh	S aureus helic
Clc1nnc(-c2ccccc2)c(-c2ccccc2)n1	-90	-0.6*	.
Cc1cc(C)c2c(=O)cc(CSCC(=O)Nc3nnc(C)s3)[nH]c2c1	.	-0.5*	.
CCOc1cc(C=C2C(=O)NC(=S)NC2=O)ccc1OCc1ccccc1Cl	-11	.	.
CNc1nc(-c2cccc(N)c2)cs1	-14	.	.
CCc1c(C)sc2c1CCN(Cc1ccccc1C#N)C2c1ccccc1 (stereo unspecified)	.	98	.
CC1CCc2c(sc3ncn(CC(=O)N4CCCC4)c(=O)c23)C1 (stereo unspecified)	-14	109	6
Cc1ccc(OC(=O)c2cc(-c3ccc4c(c3)OCCO4)on2)cc1C	-12	2.2*	.
c1c(SSc2cn3c(n2)CCC3)nc2n1CCC2	-14	-0.6*	3
COc1ccc(Cl)cc1NC(=O)c1cn(C2CCCCC2)c(=O)c2c1c1ccccc1n2C	14	101	.
Oc1c(Cl)cc(Cl)cc1C(O)(C(F)(F)F)C(F)(F)F	12	7.3*	21
Oc1c(Cl)cc(Cl)cc1Sc1cc(Cl)cc(Cl)c1O	42	-0.6*	.
O=C(CSc1ncnc2c1oc1ccccc12)NCc1ccccc1	6	.	0
CCC(=O)Oc1ccc(C=C2C(=O)NC(=O)NC2=O)cc1OC	56*	95	26
Cc1cc(N=Cc2c(O)ccc3ccccc23)no1	103*	96	10
CC(C)n1cnc2nc(COc3ccc(Cl)cc3NC(=O)Nc3ccccc3)cc(=O)n21	5	.	.
FC(F)(F)c1nc(SCc2ccc(Cl)cc2Cl)n[nH]1	0	-0.8*	.
COc1ccc2c(COC(=O)c3ccc4c(=O)n5c(nc4c3)CCC5)cc(=O)oc2c1	-13	84	26*
Cc1ccc2c(=O)cc(CSCC(=O)Nc3nnc(C)s3)[nH]c2c1	.	95	.
CN1CCN(C(=O)CN2C(=O)S/C(=C\c3ccccc3F)C2=O)CC1	-45	.	-8
Cc1oc2ccc(O)c(CN3CCCC3)c2c1C(=O)NCc1ccccc1	-28	.	.
Cc1[nH]c(=O)[nH]c(=O)c1S(=O)(=O)NCCO	-10	.	.
CCNC(=O)/N=C1\NC(=O)C(C(C)C)O1 (stereo unspecified)	-32	86	-7
O=C(COC(=O)c1ccc(F)cc1)NC(c1ccccc1)c1ccccc1	-39	94	-11
CN1CCCC1=Nc1ccccc1C#N	6	109	-6
O=C(COc1ccccc1-c1nnc(-c2ccccc2)o1)NCCc1c[nH]c2ccccc12	-8	.	.
SMILES	HCMV NEC inh	Sa growth inh	S aureus helic
CCOC(=O)c1cc(C(=O)Nc2ccc(OC)cc2OC)c(=O)[nH]c1C	8	.	.
C=C1c2c(Cl)ccc(O)c2C(O)=C2C(=O)[C@]3(O)C(O)=C(C(N)=O)C(=O)[C@@H](N(C)C)[C@@H]3[C@@H](O)[C@H]12	-33	-0.9*	.
CN1c2cc(Cl)ccc2-c2nc(SCC(=O)NC3CCCCC3)ncc2S1(=O)=O	67*	.	.
Nc1cccc(-c2cnco2)c1	4	98	.
COc1ccc(C)cc1-n1nnnc1SC(C)C(=O)NCc1ccco1 (stereo unspecified)	1	101	-4
O=C(O)Nc1cc(Cl)cc(Cl)c1	0	-0.4*	4
Cc1ccc(-c2csc3nc(Cc4ccccc4)oc(=O)c23)cc1	-4	.	.
CN[C@H](CC(C)C)C(=O)N[C@H]1C(=O)N[C@@H](CC(N)=O)C(=O)N[C@H]2C(=O)N[C@H]3C(=O)N[C@H](C(=O)N[C@H](C(=O)O)c4cc(O)cc(O)c4-c4cc3ccc4O)[C@H](O)c3ccc(c(Cl)c3)Oc3cc2cc(c3O[C@@H]2OC(CO)[C@@H](O)[C@H](O)[C@H]2O[C@H]2C[C@](C)(N)[C@H](O)[C@H](C)O2)Oc2ccc(cc2Cl)[C@H]1O (stereo partly specified)	-16	.	.
Cc1ccc(-c2c(CN3CCN(C)CC3)csc2C)cc1	-4	6.2*	-10
Cc1cc(C)nc(NS(=O)(=O)c2ccc(NS(=O)(=O)CC34CCC(CC3=O)C4(C)C)cc2)n1 (stereo unspecified)	8	111	-13
CCOC(=O)c1sc(SC#N)c(-c2ccccc2)c1N	-8	1.1*	25
Cc1cc(C)cc(NC(=O)Cn2c3ncccc3c(=O)n2-c2ccccc2)c1	-14	.	.
CC1CN(Cc2csc(Nc3ccccc3)n2)CC(C)O1 (stereo unspecified)	.	0.7*	12
CC(C)Oc1cccc(C(=O)N2CCCCC2)c1	-28	81	-1
COc1ccc(C2CC(=O)C3=C(C2)NC(C)=C(C(=O)OC(C)C)C3c2cccc(Cl)c2)cc1OC (stereo unspecified)	-3	.	.
